Our source for the inhibition values is PubChem BioAssay AID504401 (The Scripps Research Institute Molecular Screening Center, 2011).

The assay relates to Phorbol Ester. Nature of the assay: CYP450 and receptor off-target profile – biochemical, Ricerca HitProfilingScreen, selectivity assay for GPR7 antagonist project, late-stage follow-up (AID 504401). As to conditions: Ricerca radioligand binding and CYP450 panel, at 10 µM, stronger effect = higher value.

Values without a mark were called inactive. No rule for the calls is given here.

For the compound `COc1ccc(Oc2c(Cl)cnn(-c3cc(C)cc(C)c3)c2=O)cc1`, the inhibition – broadly, the drop in the measured response relative to a control, in per cent – is -15%.
